LASV entry inh – blocks Lassa virus binding to or entry into cells. Lassa virus pseudotype entry inhibition, cell reporter. Potency, µM (doses to about 37.9 µM), inactives show top-dose activity change, negative = inhibition, most hits filed as inhibitors. 300,000 tested, 1.2% active; calls by dose curve; tested in HEK293 cells; further: potency means the concentration at half of the fitted maximal effect; nearly all actives have a fitted effect of over 50% in size
HCMV inh – human cytomegalovirus inhibition. HFF cells, HCMV-luciferase reporter, 72 h; active compounds read low. activity change, negative = inhibition, % at 57.5 µM. 410,000 tested, 4.5% active. AID 1259415; in the data active means activity change below about -60%; inconclusive means no clear call, values can overlap the other calls; inactive means above about -39%
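Two compound doses tested in HFFs infected with HCMV-luciferase, MOI 1 PFU/cell, 72 h at 37C. Lysate luminescence read with OneGlo; data normalized against buffer-only and 10uM Salinomycin inhibitor controls.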
Marburg entry inh – blocks Marburg virus binding to or entry into cells; AID 540276; Marburg virus pseudotyped entry inhibition, cell reporter; Potency, µM (highest dose often 37.8 µM), without a hit: at the highest dose activity change, negative = inhibition, usual class: inhibitors; 300,000 tested, 1.8% active; calls by dose curve; tested in HEK293 cells; further: potency means the concentration at half of the fitted maximal effect
FMDV inh – blocks foot and mouth disease virus; FMDV antiviral cell-based qHTS; Potency, µM (top dose mostly 57.9 µM), inactives show at the top dose activity change, negative = inhibition, most hits filed as inhibitors; 410,000 tested, 1.2% active; calls by dose curve; tested in HEK293T cells; further: read-out not given here; potency means the concentration at half of the fitted maximal effect; nearly all actives have a fitted effect of over 45% in size
Starred values were filed as active, the others as inactive; ? = inconclusive; . = no result given; ! = repeats disagree; [ ] = dose if it differs, or a comment. The list is not random: actives were taken first. Their share in the collection is about 6.2%. On the % scale 0 is the no-effect control and ±100 the full control effect.

SMILES	LASV entry inh	HCMV inh	Marburg entry inh	FMDV inh
Cc1cc(C(=O)CN2C(=O)C3CC=CCC3C2=O)c(C)n1-c1ccccc1 (stereo unspecified)	?	-28	?	0%
Cc1[nH]nc2c1C1(C(=O)N(Cc3ccc(Cl)cc3)c3ccccc31)C(C#N)=C(N)O2 (stereo unspecified)	-15%	-70*	-24%	.
Cc1cc(O)cc(O)c1C(=O)Cc1ccccc1	?	-71*	?	0%
CC(=O)N(/N=C/c1ccc([N+](=O)[O-])o1)c1nc2ccccc2c(=O)n1-c1ccccc1	.	-64*	.	-2%
CN(C(=O)COC(=O)c1ccc2c(c1)OCCO2)c1ccccc1	21%	-69*	?	47%
CCOC1(OCC)C(c2ccc(Cl)cc2)C(C#N)(C#N)C1(OCC)OCC (stereo unspecified)	21µM*	?	?	?
C#CCN(C[C@@H]1[C@@H](OC(=O)NCC2CCCCC2)[C@@H](OC(=O)NCC2CCCCC2)Cn2c(=O)ccc(=O)n21)S(=O)(=O)c1ccc(C)cc1	.	-102*	.	10µM*
CCNC(=O)OC1CNC(C#Cc2cc3ncnc(Nc4ccc(OCc5cccc(F)c5)c(Cl)c4)c3s2)C1 (stereo unspecified)	7.9µM*	.	.	.
COc1ccc(CCNC(=O)c2cc3c(-c4ccc(OC)c(OC)c4)nn(C)c3s2)cc1OC	?	-37	?	-17%
Cc1c(CCNS(=O)(=O)c2ccccc2)sc2nc(-c3ccc(Cl)cc3)nn12	?	-75*	.	-27%
O=C(N/N=C/c1cccc(Oc2ccccc2)c1)c1ccncc1	1%	16	-3%[46.1 µM]	6%
Cc1ccc(Nc2nnc(SCC(=O)Nc3cccc(S(=O)(=O)NC4=NCCCCC4)c3)s2)c(C)c1	?	-13	?	32µM*
O=S(=O)(c1cccc(Cl)c1)N1CCCC1	11%	-107*	27%	7%
COc1ccc(NC(=S)Nc2ccccc2)c(OC)c1	.	-9	.	5%
COc1cccc(Nc2nccc3[nH]c(-c4cccc(C(F)(F)F)c4)nc23)c1	.	-18	.	.
C/C(N)=C(/C#N)C(=O)CSc1nnc(Nc2c(C)cccc2C)s1	-3%[46.1 µM]	-67*!	?	5%
COC(=O)Nc1ccc(S(=O)(=O)Nc2ccc(O)cc2)cc1	-28%	-67*	8%	.
CCOc1ccc(CNC(=O)CS(=O)(=O)c2cccc3nsnc23)cc1	-5%[46.1 µM]	11	.	?
O=C(Nc1cccc2ncccc12)c1ccc(Br)c([N+](=O)[O-])c1	?	-63*	?	-9%
COc1cccc(C=NNC(=O)c2ccncc2)c1O	?	6	?	21%
Cc1cc2oc(C(=O)Nc3sc4c(c3C(=O)NCc3ccco3)CCC4)cc(=O)c2cc1C	15%[46.1 µM]	0	7%[46.1 µM]	2%
CC(C)(C)c1ccc(/C=C2\Oc3cc(O)ccc3C2=O)cc1	?	-92*	?	1%
COc1ccc(C)cc1NC(=O)Nc1cccc(OCc2cc(=O)n3ccc(C)cc3n2)c1	21%[46.1 µM]	7	.	-5%
COc1ccc(CN(C)CC2CCCN(CCc3ccc(F)cc3)C2)cc1OC (stereo unspecified)	.	0	.	-1%
O=C(Nc1cccc([N+](=O)[O-])c1)c1cc2ccccc2cc1O	.	-101*	.	-15%
SMILES	LASV entry inh	HCMV inh	Marburg entry inh	FMDV inh
CCCC(=O)NC(=S)Nc1cccc2c(O)cccc12	1%[46.1 µM]	-99*	0%[46.1 µM]	33%
Cc1cccnc1-c1cccc2c1OC(CNC(=O)/C=C/c1cccs1)C2 (stereo unspecified)	.	.	.	-16%
N/C(=N\OC(=O)c1cccc2ccccc12)c1ccccn1	?	27	?	-13%
N/C(=N\NC(=O)Nc1ccccc1)c1ccccn1	-24%	60	?	47%
Cc1cccc(Cl)c1NC(=O)N(C)c1ccccc1	.	54	.	.
CCN(CC)c1ncnc2c1ncn2[C@H]1CN(Cc2ccc(OC)cc2)C[C@@H](CO)O1	.	18	.	-10%
Cc1nn(C)cc1C(=O)Nc1cc(Oc2ccc(Cl)cc2)cc([N+](=O)[O-])c1	-2%	-15	?	-24%
CCN1C(C(=O)c2ccccc2)=C(OC(=O)c2ccccc2OC)c2ccccc2S1(=O)=O	?	-73*	-24%[46.1 µM]	-26%
CCCNC(=O)N1[C@H](c2cccs2)[C@@H](C)C(=O)[C@@H](C)[C@@H]1c1cccs1	-7%[46.1 µM]	9	2%[46.1 µM]	-2%
Cc1ccc(-c2cc(C(=O)O)c3ccccc3n2)s1	.	183	.	36%
Cc1ccc(OCC(=O)Nc2ccc(C)c(S(=O)(=O)N3CCCCC3)c2)c([N+](=O)[O-])n1	?	-19	1.1µM*	?
CC(C)=CCCC1=CC[C@H](C(=O)O)[C@H](C(=O)O)C1	.	.	.	-20%
O=[N+]([O-])c1ccc2nc(-[n+]3c(-c4ccccc4)cc(-c4ccccc4)cc3-c3ccccc3)[nH]c2c1	23µM*	.	?	0%
NS(=O)(=O)c1ccc(Cc2ncc(C(F)(F)F)cc2Cl)s1	-6%	-15	?	-24%
Cn1nccc1C(=O)N1CCN(C23CC4CC(CC(C4)C2)C3)CC1	-4%[46.1 µM]	13	1%[46.1 µM]	-10%
CCCCCCCCN1C(=O)[C@H](CC(=O)N2CCN(C(=O)c3ccco3)CC2)C[C@@]2(C(=O)OCC)CCCC=C12	.	-10	.	-23%
OCCN1CCN(CC(O)COc2ccc(C34CC5CC(CC(C5)C3)C4)cc2)CC1 (stereo unspecified)	?	-96*	?	-17%
Fc1ccc(-c2nn3ncccc3c2-c2ccnc(Nc3ccc4c(c3)OCCO4)n2)cc1	7.9µM*	.	.	.
COc1ccc(/C=C/C(=O)c2ccc([N+](=O)[O-])o2)cc1	.	44	.	25µM*
CCOCC(O)CNc1ccccc1 (stereo unspecified)	5%	?	?	-10%
Cc1c(C(O)CN2CCN(Cc3ccc4c(c3)OCO4)CC2)c2ccccc2n1C (stereo unspecified)	?	-28	?	-14%
COc1ccc(OC)c(C(=O)CN2C(=O)N(c3ccc(C)cc3)S(=O)(=O)c3ccccc32)c1	-1%[46.1 µM]	-4	.	-4%
Cn1cc(CN(C(=O)Nc2ccccc2)C2CCCCC2)c2ccccc21	?	-105*	-3%[46.1 µM]	27%
Cc1ccc(NC(=O)Cc2c(C(=O)O)c(C)cn2C)cc1Cl	5%[46.1 µM]	14	.	-10%
c1ccc(-n2ncc3c(NC[C@@H]4CCCO4)ncnc32)cc1	.	.	-18%	.
CCOC(=O)/C(=C\c1ccc(OC(F)F)cc1)C1=Nn2c(nnc2-c2ccc(Cl)cc2)SC1	?	.	?	13µM*
O=C(CC1C(=O)NCCN1Cc1cccc(Oc2ccccc2)c1)NCCc1ccccn1 (stereo unspecified)	6.3µM*	23	?	-17%
CC(=O)Nc1ccc(C(=O)Nc2cc(C(F)(F)F)ccc2-n2cnc3ccccc32)cc1	-2%	47	?	-4%
COc1cnc(-c2ccccn2)nc1Sc1cccc(Cl)c1	?	-64*	?	-6%
CCc1ccc(NC(=O)CC2C(=O)N(c3ccccc3)C(=O)N2C(C)C)cc1 (stereo unspecified)	-3%[46.1 µM]	-4	.	32%

High-throughput results as filed in PubChem.
